The campaign covered roughly 310,000 compounds. About 3,900 (1.3%) were called active.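 Rule for the calls: active = calcium-response B-score plate-corrected more than 3 library SD below zero, starting fluorescence within 5 deviations, no agonist response on first addition; inactive = the rest.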 The entries come from a sample that favours actives as a whole.

In the experiment the target is Mas-related G-protein coupled receptor member X1 (Homo sapiens) (UniProt Q96LB2). Kind of experiment: blockade of BAM8-22-evoked MrgX1 calcium response – HEK293 cells, Fluo-4 calcium flux, primary screen (AID 588676).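 For B-score: peak minus trough fluorescence over baseline after final BAM8-22 challenge near maximal dose.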 The settings on record: Fluo-4, BAM8-22 antagonism, at 10 µM; active compounds read low. (Calcium assays in cells follow changes in intracellular calcium, usually with a dye or a luminescent sensor.)
Mas-related G-protein coupled receptor member X1 (Homo sapiens), sequence (Q96LB2 whole entry, looked up): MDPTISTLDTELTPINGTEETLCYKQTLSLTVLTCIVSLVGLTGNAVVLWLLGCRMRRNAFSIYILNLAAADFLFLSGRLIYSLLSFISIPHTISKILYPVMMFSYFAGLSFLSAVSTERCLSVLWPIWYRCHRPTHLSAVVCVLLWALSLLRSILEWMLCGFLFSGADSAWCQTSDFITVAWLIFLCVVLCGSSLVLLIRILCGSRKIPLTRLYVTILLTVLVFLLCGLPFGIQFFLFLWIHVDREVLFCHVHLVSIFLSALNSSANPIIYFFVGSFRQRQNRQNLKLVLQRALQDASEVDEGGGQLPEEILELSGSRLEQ
Regarding `CCCn1nc2cc(C(=O)NCc3ccccc3)ccc2c1OCC`, the B-score result is “inactive”. Under `Fc1ccccc1OCCCCn1cncn1` stands “inactive”; under `O=C(NC1CC1)C1=C[C@H](c2coc3ccccc3c2=O)C[C@H](OCCCCO)O1`, “inactive”; under `C[C@@H](NC(=O)OC(C)(C)C)c1nnc(S(=O)(=O)Cc2ccccc2)o1`, “inactive”. Under `CCN(CC)S(=O)(=O)c1ccc(N(C)Cc2cccc(OC)c2OC)nc1` stands “inactive”; under `COc1ccc(S(=O)(=O)N2CCOCC2)c(C)c1C`, -6.44 (active); under `CCOC(=O)c1cn(CC(=O)Nc2ccc(C(C)C)cc2)nn1`, “inactive”. Under `CCS(=O)(=O)N1Cc2ccccc2CC1C(=O)Nc1nc2ccc(F)cc2s1` (stereo not drawn) stands “inactive”; under `COc1ccc2[nH]c3nc(SCC(=O)NC4CC4)nnc3c2c1`, “inactive”; under `O=[N+]([O-])c1ccc(N2CCN(S(=O)(=O)c3ccccc3)CC2)cc1N1CCc2ccccc2C1`, “inactive”. As for `Cc1cccc(CSc2ccc(-c3cccs3)nn2)c1`, the B-score result is “inactive”.

`COC(=O)c1ccc(COC(=O)c2cnc(Cl)c(Cl)c2)cc1`: the B-score entry was “inactive”. Under `Cc1cc(C)cc(C(=O)OCC(=O)NCCNC(=O)COC(=O)c2cc(C)cc(C)c2)c1` stands “inactive”; under `O=C(CC1CCCCC1)NCc1ccc(F)cc1`, “inactive”. Under `COc1ccccc1CNC(=O)C1CCCN(S(=O)(=O)c2cccc3cccnc23)C1` (stereo not drawn) stands “inactive”. Under `Nc1ccc2nc3c(=O)[nH]c(=S)[nH]c3nc2c1` stands “inactive”.

As to `COc1ccc(/C=N/NC(=O)C2CC2)c(OC)c1OC`, the B-score result is “inactive”.

As for `CCN1C(=O)[C@H]2[C@@H](c3ccc(SC4CCCCC4)c(OC)c3)N[C@@](Cc3ccccc3)(C(=O)OC)[C@H]2C1=O`, the B-score entry is “inactive”.

Regarding `Cc1ccc(C(=O)N2CC(=O)Nc3ccc(F)cc3C2c2ccc(F)cc2)cc1` (stereo not drawn), the B-score entry is “inactive”. As to `CN(CC(=O)NCCN1CCOCC1)S(=O)(=O)c1ccc(F)cc1`, the B-score entry was “inactive”. Under `CCOc1ccc(C(=O)NC2CCN(S(=O)(=O)CC)CC2)cc1` stands -5.83 (active).

Consider `N#CC1=C(N)Oc2c(sc3ccccc23)C1c1ccco1` (stereo not drawn), for which the B-score is -4.64 (active). As to `OC(c1ccccc1)c1nccn1Cc1ccccc1` (stereo not drawn), the B-score result is “inactive”. Regarding `CC1=NN(c2ccccc2)C(=O)C1C(=O)c1ccc([N+](=O)[O-])cc1` (stereo not drawn), the B-score is -4.73 (active). Under `CO/N=C(/CS(=O)(=O)c1ccc(Br)cc1)c1ccc(OC)cc1` stands “inactive”; under `COc1ccc(C(=O)Nc2c(N)nc(SCC(=O)Nc3ccc(C(C)=O)cc3)[nH]c2=O)cc1`, “inactive”. Under `COc1ccc(CCNC(=O)C2CCCN(Cc3nc(-c4cccc(Cl)c4)oc3C)C2)cc1OC` (stereo not drawn) stands “inactive”; under `O=C(Cc1ccccc1)Nc1ccc(NC(=O)c2cccnc2)cc1`, “inactive”.

Regarding `Cc1cccc(N2CCN(C(=O)/C=C/c3ccco3)CC2)c1C`, the B-score entry was “inactive”. For `COc1cc([N+](=O)[O-])ccc1NC(=S)N1CCN(c2ccccn2)CC1`, the B-score was -5.85 (active). Under `NC(=O)CC[C@@H]1NC(=O)[C@@H]2CCCN2C(=O)c2cc([N+](=O)[O-])cc(F)c2NCCC[C@@H](C(N)=O)NC1=O` stands “inactive”; under `N#Cc1ccc(OCc2nnc(-c3ccc([N+](=O)[O-])cc3)o2)cc1`, -5.3 (active). On to `Cc1ccc2oc(=O)c3cnn(CC(=O)N4CCCCCC4)c3c2c1`, for which the B-score result is “inactive”. Under `COc1ccc(C(=O)NC2CCCc3c2cnn3-c2cccc(C)c2C)c(OC)n1` (stereo not drawn) stands -8.89 (active).

On to `COc1cc(NC(=O)CN(C)S(=O)(=O)c2ccc3nc(C)sc3c2)cc(OC)c1`, for which the B-score result is “inactive”.

For the molecule `Cc1cccc(NC(=O)N(Cc2cc3cc(C)cc(C)c3[nH]c2=O)CC2COCCO2)c1` (stereo not drawn), the B-score entry is “inactive”. Under `COc1cc(C)c(S(=O)(=O)N2CCOCC2)c(C)c1C` stands “inactive”; under `O=C(NCCc1csc(-c2ccccc2)n1)c1ccccc1F`, “inactive”. Under `Cc1cc(=O)n2c3c(cccc13)CCC2` stands “inactive”; under `CC1=C/C(=N\OS(=O)(=O)c2ccccc2)C=CC1=O`, -5.63 (active); under `Cc1cc(C)n(C(=O)c2ccc(C)c(S(=O)(=O)N3CCOCC3)c2)n1`, “inactive”. In the case of `O=S(=O)(NC1CCCCC1N1CCCCC1)c1ccc(Cl)cc1` (stereo not drawn), the B-score result is “inactive”.

As to `CCOC(=O)CSc1ncc(-c2cccc(Cl)c2)cn1`, the B-score entry was “inactive”.

With `CCN(CC(=O)Nc1cc(Cl)ccc1C)C(=O)CSCc1ccc(C)cc1`, the B-score entry was “inactive”. Turning to `CCOC(=O)CSc1nc(C)c(Oc2ccc(Cl)cc2Cl)c(=O)[nH]1`, the B-score entry is “inactive”. As for `C=CCSc1nsc(NC(=O)Nc2cccc(C(C)=O)c2)n1`, the B-score entry was “inactive”. On to `O=C(COC(=O)c1cc(-c2cccs2)nn1-c1ccccc1)Nc1cc([N+](=O)[O-])ccc1Cl`, for which the B-score entry is “inactive”. Under `COc1ccc(C2CC(c3ccc(Cl)cc3Cl)Nc3nc(N)nn32)cc1OC` (stereo not drawn) stands “inactive”. Take `CC(=O)C1C(c2cccc(Oc3ccccc3)c2)NC(=O)NC1(O)C(F)(F)F` (stereo not drawn): the B-score result is “inactive”. Take `Cc1cc(C)cc(NC(=S)NCCc2c[nH]c3ccccc23)c1`: the B-score is -5.78 (active). Under `CNC(=O)c1cccc2nc3ccccc3nc12` stands “inactive”; under `COC(=O)C1=C(C(=O)OC)C2(OC1c1ccc(Br)cc1)C(=O)c1ccccc1C2=O` (stereo not drawn), “inactive”; under `COc1ccc(N2CCN(C(=O)CN3C(=O)COc4ccccc43)CC2)cc1`, “inactive”. `CCCCC(=O)Nc1ccc2c(c1)C(=O)NC2=O`: the B-score is -4.77 (active). `C/C(=N/NC(=O)CC(=O)N/N=C(\C)c1ccc([N+](=O)[O-])cc1)c1ccc([N+](=O)[O-])cc1`: the B-score entry was “inactive”. On to `COc1ccc(NC(=O)c2ccco2)cc1NC(=O)c1ccc(C#N)cc1F`, for which the B-score entry was “inactive”. Under `CN(C)C(=O)N=NC(=O)N(C)C` stands “inactive”.

For `C/C=C/C=C/C(=O)OCC(=O)Nc1ccc(Cl)cc1`, the B-score entry was “inactive”. Under `CC1CCN(Cc2nc(-c3ccc(Cl)cc3)no2)CC1` stands “inactive”; under `FC(F)(F)c1cc(-c2cccs2)nc(NCc2ccco2)n1`, -5.29 (active).

In the case of `O=C(c1ccc(O)cc1)c1ccc(C(=O)O)c(C(=O)O)c1`, the B-score is -10.2 (active). With `O=C(c1cccs1)C1C(c2ccc(Br)cc2)NC(=S)NC1(O)C(F)(F)F` (stereo not drawn), the B-score was -6.04 (active).

As for `O=C(COc1ncnc2ccccc12)NC(=O)NCc1ccccc1`, the B-score entry is “inactive”. Consider `CCOC(=O)[C@H]1[C@H]2COc3ccc(OC)cc3[C@@H]2N2C(=O)c3ccc(F)cc3NC(=O)[C@@]12C`, for which the B-score result was “inactive”. On to `CCC(C)(C)NC(=O)CN(C(=O)CCC(=O)Nc1nccs1)c1ccc2c(c1)OCO2`, for which the B-score result is “inactive”. On to `COc1ccc(/C=N/NC(=O)c2cc(-c3cccc(C)c3)nc3ccccc23)cc1O`, for which the B-score result was “inactive”. Under `O=C1CCc2cc(S(=O)(=O)Nc3ccc(C(F)(F)F)cc3)cc3c2N1CC3` stands “inactive”; under `Cc1ccccc1NC(=O)Cn1cc(C(=O)C2CC2)c2ccccc21`, “inactive”.

Turning to `CCOc1ccc(C(=O)Nc2ccncc2)cc1`, the B-score result was “inactive”. Under `COC1=C(N2CCOCC2)C(=O)c2ccccc2C1=O` stands “inactive”; under `Cc1cccc(NC(=O)c2nc(S(=O)(=O)Cc3ccccc3)ncc2Cl)c1`, “inactive”. As to `CCOc1ccc(S(=O)(=O)Nc2ccc(C(=O)NCCCN3CCCC3=O)cc2)cc1`, the B-score is -9 (active). As for `Cc1cccc(N2CC(C(=O)Nc3ccccc3N3CCCC3)CC2=O)c1C` (stereo not drawn), the B-score entry was “inactive”.
